Assay results from PubChem BioAssay (NCI).
About 83,000 compounds went through this panel and 20% of them were active in at least one assay; those are over-represented in the sample as a whole.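 Growth was measured after 48 h exposure to one concentration of compound in 96-well plates. Values under 10 count as active.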 Calls of active or inactive are those of the source.

Key:
Test in all cases: NCI-60 one-dose screen, 48 h (100 = growth as untreated, 0 = no growth, -100 = all killed)
Settings in all cases: 10 µM unless noted
[1] = tested on: NCI-H226 lung
[2] = tested on: NCI-H322M lung
[3] = tested on: NCI-H460 lung
[4] = tested on: HOP-92 NSCLC
[5] = tested on: NCI-H522 lung
[6] = tested on: A549/ATCC NSCLC
[7] = tested on: 786-0 renal
[8] = tested on: COLO 205 colon
[9] = tested on: DU-145 prostate
[10] = tested on: HOP-62 NSCLC

Measured: growth

O=C(CCN1C(=O)/C(=C/c2ccccc2)SC1=S)N1CCOCC1
inactive: [1] 104% | [2] 87.2% | [3] 99.3% | [4] 94.6% | [5] 58.3% | [6] 101% | [7] 82.6% | [8] 119% | [9] 77.3%

O=C(N/N=C/c1cccs1)c1[nH]c2ccc(Br)cc2c1-c1ccccc1
active: [3] 6.54% | [5] -43.9% | [8] -67.6%
inactive: [1] 50.9% | [10] 44.2% | [4] 39.9% | [6] 23.1% | [7] 12% | [9] 20.7%

COc1ccc2[nH]cc(-c3cc(N)n4nc(-c5c[nH]c6ccc(OC)cc56)cc4n3)c2c1
inactive: [1] 36.8% | [10] 76.2% | [4] 79.1% | [5] 53.9%
active: [3] -84.6% | [6] -5.78% | [7] -86.4% | [8] -54.3% | [9] -10.5%

Cc1cc2nc3c4cc(Cl)ccc4n(CC(=S)NCCN(C)C)c3nc2cc1C
active: [1] -60.4% | [3] -90.2% | [4] -6.84% | [5] -49.4% | [6] -69.9% | [7] -95.6% | [8] -39% | [9] -51.6%
inactive: [10] 50.1%

CC(C)Sc1nc(Nc2ccc(S(N)(=O)=O)cc2)c(C#N)c(-c2ccc(F)cc2)n1
inactive: [5] 73.5% | [8] 79% | [9] 25.1%

O=C(CSc1nc2sc3c(c2c(=O)n1-c1ccc(Cl)cc1)CCCC3)NNC(=O)Nc1cccc(C(F)(F)F)c1
inactive: [1] 32.6% | [10] 37.9% | [5] 23.1% | [6] 24% | [7] 30.3% | [8] 27% | [9] 18.2%
active: [3] 5.83% | [4] -14.1%

COc1ccccc1C(=O)CSc1nc(Nc2ccc(S(N)(=O)=O)cc2)c2ccccc2n1
inactive: [1] 94.9% | [10] 86.7% | [3] 85.1% | [4] 89.6% | [5] 90.5% | [6] 98.5% | [7] 91% | [8] 107% | [9] 96.9%

c1ccc2c(NCCCN3CCOCC3)c3oc4ccccc4c3nc2c1
active: [1] -11.3% | [10] -13.4% | [3] 0.606% | [4] -22.9% | [5] -52.8% | [6] -62.1% | [7] 6.38% | [8] -67.8% | [9] 2.98%

CCN1C(=S)N(CC)C2C1NN=C1SC(c3ccccc3)=CC(=O)N12 (stereo not given)
inactive: [1] 101% | [10] 100% | [3] 117% | [4] 103% | [5] 94.5% | [6] 101% | [7] 104% | [8] 115% | [9] 117%
